The record followed here is paper PMC7862700, “An all-to-all approach to the identification of sequence-specific readers for epigenetic DNA modifications on cytosine”.

What all share (experiment): DAPPL (digital affinity profiling via proximity ligation, sequencing); 10 mM Tris-HCl pH 7.5, 50 mM NaCl, 1 mM DTT, 4% glycerol, room temperature, 30 min; GST-TFs on glutathione beads, 16-mer random dsDNA library, 0.1% formaldehyde crosslink after washing; high values mean tight binding
One test addresses T1, FLI1 (Homo sapiens, UniProt Q01543 1-452).
T1 sequence: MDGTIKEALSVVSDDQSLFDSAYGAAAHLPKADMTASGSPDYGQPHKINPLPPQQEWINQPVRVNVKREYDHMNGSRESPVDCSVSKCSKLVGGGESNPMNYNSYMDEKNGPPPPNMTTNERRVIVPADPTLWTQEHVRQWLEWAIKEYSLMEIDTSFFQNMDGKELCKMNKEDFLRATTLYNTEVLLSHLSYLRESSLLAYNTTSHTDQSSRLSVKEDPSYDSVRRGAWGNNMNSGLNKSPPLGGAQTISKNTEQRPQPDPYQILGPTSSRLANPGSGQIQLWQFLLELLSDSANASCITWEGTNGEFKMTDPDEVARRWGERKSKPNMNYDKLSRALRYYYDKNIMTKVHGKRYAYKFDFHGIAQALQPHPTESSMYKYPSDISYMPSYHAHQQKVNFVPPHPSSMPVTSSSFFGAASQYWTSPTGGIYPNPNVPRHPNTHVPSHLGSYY
The settings on record: protein: recombinant; tags: N-terminal GST; dsDNA, one strand shown. An outline of the steps:
(§1)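 In yeast, human transcription factors were expressed with a GST fusion, then pulled down on glutathione beads and given DNA barcodes. Pooled with a tag-only sample, they were exposed to 200 nmole of a 16-mer random double-stranded DNA library (Tris/NaCl/DTT/glycerol buffer, room temperature, 30 min), washed, crosslinked with 0.1% formaldehyde, proximity-ligated using BsaI/T4 ligase for 1 h at 37 °C, PCR-amplified and read on an Illumina NextSeq500. Each hexamer's frequency of reads for a factor, divided by the matching frequency for the tag-only sample, gives the binding signal.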

For the next test, the target named is T2, ELK1 (Homo sapiens, UniProt P19419 1-428).
T2 sequence: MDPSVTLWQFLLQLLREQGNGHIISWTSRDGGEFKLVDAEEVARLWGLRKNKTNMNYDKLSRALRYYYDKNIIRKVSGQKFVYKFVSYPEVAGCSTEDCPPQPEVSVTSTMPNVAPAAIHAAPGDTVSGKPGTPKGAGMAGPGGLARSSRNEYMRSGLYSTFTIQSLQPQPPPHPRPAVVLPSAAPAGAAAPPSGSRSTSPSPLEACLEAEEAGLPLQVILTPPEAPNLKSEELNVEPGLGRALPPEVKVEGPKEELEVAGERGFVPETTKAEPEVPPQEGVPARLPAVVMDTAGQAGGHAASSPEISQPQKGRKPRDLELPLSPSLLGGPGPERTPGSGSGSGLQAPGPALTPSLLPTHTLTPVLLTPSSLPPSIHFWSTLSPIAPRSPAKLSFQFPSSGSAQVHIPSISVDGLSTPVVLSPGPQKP
Conditions: protein: recombinant; tags: N-terminal GST; dsDNA, one strand shown. The gist of the method:
as §1

For a further test, the target named is T3, GABPA (Homo sapiens, UniProt Q06546 1-454).
T3 sequence: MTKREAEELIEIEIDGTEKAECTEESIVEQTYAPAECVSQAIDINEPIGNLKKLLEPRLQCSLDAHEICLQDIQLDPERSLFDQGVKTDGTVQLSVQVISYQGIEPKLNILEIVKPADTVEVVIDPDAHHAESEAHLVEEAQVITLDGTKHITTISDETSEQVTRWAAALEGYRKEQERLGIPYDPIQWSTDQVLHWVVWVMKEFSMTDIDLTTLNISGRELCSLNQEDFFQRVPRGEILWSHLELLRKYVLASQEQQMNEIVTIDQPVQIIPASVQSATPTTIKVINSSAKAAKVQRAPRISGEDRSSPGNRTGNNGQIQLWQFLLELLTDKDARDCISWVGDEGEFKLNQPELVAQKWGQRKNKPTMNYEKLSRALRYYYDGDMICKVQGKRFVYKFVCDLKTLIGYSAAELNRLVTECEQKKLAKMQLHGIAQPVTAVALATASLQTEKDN
Conditions: protein: recombinant; tags: N-terminal GST; dsDNA, one strand shown. An outline of the steps:
as §1

In the next test the target is T4, ERG (Homo sapiens, UniProt P11308 1-479).
T4 sequence: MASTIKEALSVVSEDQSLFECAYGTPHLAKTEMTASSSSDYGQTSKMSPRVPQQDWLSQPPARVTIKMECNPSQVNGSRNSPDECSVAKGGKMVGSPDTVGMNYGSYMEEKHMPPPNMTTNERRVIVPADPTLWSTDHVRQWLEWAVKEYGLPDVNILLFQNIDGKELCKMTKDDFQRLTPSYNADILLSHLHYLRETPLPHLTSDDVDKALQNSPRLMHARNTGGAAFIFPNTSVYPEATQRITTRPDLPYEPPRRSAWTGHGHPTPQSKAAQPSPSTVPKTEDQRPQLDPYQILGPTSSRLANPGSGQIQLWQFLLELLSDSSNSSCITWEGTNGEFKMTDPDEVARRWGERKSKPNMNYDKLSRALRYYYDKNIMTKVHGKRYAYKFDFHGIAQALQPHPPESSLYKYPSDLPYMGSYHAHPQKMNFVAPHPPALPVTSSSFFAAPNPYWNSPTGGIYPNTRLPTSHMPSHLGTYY
The settings on record: protein: recombinant; tags: N-terminal GST; dsDNA, one strand shown. An outline of the steps:
as §1

A further test addresses ELF1 (Homo sapiens, UniProt P32519 1-619). The settings on record: protein: recombinant; tags: N-terminal GST; dsDNA, one strand shown. The gist of the method:
as §1

The next test deals with T5, EHF (Homo sapiens, UniProt Q9NZC4 1-300).
T5 sequence: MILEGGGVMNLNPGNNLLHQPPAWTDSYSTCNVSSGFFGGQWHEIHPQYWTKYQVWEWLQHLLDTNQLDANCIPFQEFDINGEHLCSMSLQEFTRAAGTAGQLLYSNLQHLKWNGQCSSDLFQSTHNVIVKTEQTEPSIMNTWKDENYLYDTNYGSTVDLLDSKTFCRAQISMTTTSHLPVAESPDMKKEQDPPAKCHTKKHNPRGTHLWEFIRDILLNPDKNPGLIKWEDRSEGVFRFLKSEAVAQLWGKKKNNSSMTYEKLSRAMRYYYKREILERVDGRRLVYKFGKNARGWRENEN
Conditions: protein: recombinant; tags: N-terminal GST; dsDNA, one strand shown. The gist of the method: as §1

In the next test the target is SPI1 (Homo sapiens, UniProt P17947 1-270). The settings on record: protein: recombinant; tags: N-terminal GST; dsDNA, one strand shown. An outline of the steps:
as §1

In another test the target is SPIB (Homo sapiens, UniProt Q01892 1-262). The settings on record: protein: recombinant; tags: N-terminal GST; dsDNA, one strand shown. An outline of the steps: as §1
Another test addresses T6, ELK3 (Homo sapiens, UniProt P41970 1-407).
T6 sequence: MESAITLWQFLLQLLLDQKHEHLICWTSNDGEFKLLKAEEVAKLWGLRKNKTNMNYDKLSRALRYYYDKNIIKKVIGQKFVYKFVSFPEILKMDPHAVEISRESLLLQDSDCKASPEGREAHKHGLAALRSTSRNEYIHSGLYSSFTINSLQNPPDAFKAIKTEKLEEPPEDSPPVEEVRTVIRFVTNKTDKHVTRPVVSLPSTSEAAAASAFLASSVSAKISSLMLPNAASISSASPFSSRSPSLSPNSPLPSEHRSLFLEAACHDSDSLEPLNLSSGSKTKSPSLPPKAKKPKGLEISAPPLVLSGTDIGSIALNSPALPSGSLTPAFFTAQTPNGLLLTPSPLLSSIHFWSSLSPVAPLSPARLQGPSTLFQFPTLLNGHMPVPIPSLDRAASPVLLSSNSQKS
Conditions: protein: recombinant; tags: N-terminal GST; dsDNA, one strand shown. An outline of the steps:
as §1

Another test addresses T7, FEV (Homo sapiens, UniProt Q99581 1-238).
T7 sequence: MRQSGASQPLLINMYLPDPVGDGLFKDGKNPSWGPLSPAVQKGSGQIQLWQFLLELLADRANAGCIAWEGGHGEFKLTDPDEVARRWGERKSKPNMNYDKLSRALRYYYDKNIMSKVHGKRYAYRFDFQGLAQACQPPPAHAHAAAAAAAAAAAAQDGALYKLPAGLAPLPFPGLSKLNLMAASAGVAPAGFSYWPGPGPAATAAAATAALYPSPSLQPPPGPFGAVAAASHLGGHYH
Conditions: protein: recombinant; tags: N-terminal GST; dsDNA, one strand shown. An outline of the steps: as §1

The target in the next test is ETV5 (Homo sapiens, UniProt P41161 1-510). Conditions: protein: recombinant; tags: N-terminal GST; dsDNA, one strand shown. An outline of the steps: as §1
The target of a further test is HSF1 (Homo sapiens, UniProt Q00613 1-529). The settings on record: protein: recombinant; tags: N-terminal GST; chain copies: 3; dsDNA, one strand shown. The gist of the method:
as §1

The target in a further test is T8, SPIC (Homo sapiens, UniProt Q8N5J4 1-248).
T8 sequence: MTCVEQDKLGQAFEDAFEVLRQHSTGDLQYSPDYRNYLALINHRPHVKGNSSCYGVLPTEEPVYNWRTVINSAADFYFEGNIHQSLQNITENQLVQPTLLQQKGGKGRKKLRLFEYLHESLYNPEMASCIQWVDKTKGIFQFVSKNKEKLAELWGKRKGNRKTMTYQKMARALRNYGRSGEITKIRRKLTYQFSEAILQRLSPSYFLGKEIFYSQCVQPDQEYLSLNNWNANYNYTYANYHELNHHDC
Conditions: protein: recombinant; tags: N-terminal GST; dsDNA, one strand shown. An outline of the steps:
as §1

In another test the target is ELF4 (Homo sapiens, UniProt Q99607 1-663). The settings on record: protein: recombinant; tags: N-terminal GST; dsDNA, one strand shown. An outline of the steps:
as §1

The next test has as its target T9, ELK4 (Homo sapiens, UniProt P28324-2 1-405).
T9 sequence: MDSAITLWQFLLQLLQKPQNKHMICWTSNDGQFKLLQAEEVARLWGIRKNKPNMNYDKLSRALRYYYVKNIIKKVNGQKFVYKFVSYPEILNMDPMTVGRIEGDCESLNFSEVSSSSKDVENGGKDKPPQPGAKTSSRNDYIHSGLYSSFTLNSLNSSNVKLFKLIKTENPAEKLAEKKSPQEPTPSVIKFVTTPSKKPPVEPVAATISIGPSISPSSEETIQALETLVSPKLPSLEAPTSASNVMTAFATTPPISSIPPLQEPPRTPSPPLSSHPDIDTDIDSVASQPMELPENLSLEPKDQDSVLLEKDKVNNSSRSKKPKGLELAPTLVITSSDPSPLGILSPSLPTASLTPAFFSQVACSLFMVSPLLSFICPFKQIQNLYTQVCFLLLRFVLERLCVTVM
The settings on record: protein: recombinant; tags: N-terminal GST; dsDNA, one strand shown. An outline of the steps:
as §1

A further test addresses T10, ETV2 (Homo sapiens, UniProt O00321 1-342).
T10 sequence: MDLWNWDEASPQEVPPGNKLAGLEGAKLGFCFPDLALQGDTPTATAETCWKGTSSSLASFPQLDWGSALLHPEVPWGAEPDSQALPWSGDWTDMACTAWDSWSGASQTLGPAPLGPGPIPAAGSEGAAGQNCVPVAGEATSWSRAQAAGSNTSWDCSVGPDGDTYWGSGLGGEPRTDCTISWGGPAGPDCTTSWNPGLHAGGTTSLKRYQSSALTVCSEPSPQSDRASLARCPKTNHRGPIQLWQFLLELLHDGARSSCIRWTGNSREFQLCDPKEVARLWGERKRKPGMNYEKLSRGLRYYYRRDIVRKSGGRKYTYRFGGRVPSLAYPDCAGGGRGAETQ
The settings on record: protein: recombinant; tags: N-terminal GST; dsDNA, one strand shown. An outline of the steps: as §1

The target in the next test is T11, ELF3 (Homo sapiens, UniProt P78545 1-371).
T11 sequence: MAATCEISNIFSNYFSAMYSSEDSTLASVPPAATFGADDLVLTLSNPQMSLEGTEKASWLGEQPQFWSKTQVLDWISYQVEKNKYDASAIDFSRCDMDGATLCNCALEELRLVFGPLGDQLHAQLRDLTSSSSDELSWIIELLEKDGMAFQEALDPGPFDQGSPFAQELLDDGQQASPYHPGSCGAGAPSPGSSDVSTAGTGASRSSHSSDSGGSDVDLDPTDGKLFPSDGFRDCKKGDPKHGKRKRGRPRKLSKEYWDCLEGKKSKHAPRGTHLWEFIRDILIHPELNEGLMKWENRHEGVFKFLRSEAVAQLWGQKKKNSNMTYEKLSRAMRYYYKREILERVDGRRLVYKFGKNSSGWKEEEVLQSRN
Conditions: protein: recombinant; tags: N-terminal GST; dsDNA, one strand shown. The gist of the method:
as §1

For another test, the target named is CRX (Homo sapiens, UniProt O43186 1-299). The settings on record: protein: recombinant; tags: N-terminal GST; dsDNA, one strand shown. An outline of the steps:
as §1

The target in another test is ETV1 (Homo sapiens, UniProt P50549 1-477). Conditions: protein: recombinant; tags: N-terminal GST; dsDNA, one strand shown. An outline of the steps: as §1
Chain of ETV1 (P50549 whole entry): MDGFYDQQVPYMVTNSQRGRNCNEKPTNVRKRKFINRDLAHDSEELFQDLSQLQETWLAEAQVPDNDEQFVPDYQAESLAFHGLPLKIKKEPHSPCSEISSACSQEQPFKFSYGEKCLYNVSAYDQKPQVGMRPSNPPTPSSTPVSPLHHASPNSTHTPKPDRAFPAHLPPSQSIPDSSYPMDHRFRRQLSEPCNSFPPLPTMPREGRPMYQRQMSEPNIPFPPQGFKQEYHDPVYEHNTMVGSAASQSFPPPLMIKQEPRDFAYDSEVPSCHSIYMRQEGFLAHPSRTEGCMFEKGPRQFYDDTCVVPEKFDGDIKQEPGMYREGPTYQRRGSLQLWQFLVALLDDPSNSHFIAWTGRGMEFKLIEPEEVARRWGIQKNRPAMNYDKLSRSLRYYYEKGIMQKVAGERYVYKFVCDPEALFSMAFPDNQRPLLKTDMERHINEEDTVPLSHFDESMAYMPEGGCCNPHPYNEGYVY

Chain of CRX (O43186 whole entry): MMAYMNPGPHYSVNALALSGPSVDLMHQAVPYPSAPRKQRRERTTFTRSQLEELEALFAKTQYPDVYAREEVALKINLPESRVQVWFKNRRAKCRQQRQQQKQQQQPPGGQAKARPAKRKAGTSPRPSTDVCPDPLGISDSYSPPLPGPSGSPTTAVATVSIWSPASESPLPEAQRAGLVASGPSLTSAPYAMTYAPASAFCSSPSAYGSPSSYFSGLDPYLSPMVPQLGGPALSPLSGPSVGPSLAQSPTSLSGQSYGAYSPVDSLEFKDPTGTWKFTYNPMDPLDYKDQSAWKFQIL
Chain of ETV5 (P41161 whole entry): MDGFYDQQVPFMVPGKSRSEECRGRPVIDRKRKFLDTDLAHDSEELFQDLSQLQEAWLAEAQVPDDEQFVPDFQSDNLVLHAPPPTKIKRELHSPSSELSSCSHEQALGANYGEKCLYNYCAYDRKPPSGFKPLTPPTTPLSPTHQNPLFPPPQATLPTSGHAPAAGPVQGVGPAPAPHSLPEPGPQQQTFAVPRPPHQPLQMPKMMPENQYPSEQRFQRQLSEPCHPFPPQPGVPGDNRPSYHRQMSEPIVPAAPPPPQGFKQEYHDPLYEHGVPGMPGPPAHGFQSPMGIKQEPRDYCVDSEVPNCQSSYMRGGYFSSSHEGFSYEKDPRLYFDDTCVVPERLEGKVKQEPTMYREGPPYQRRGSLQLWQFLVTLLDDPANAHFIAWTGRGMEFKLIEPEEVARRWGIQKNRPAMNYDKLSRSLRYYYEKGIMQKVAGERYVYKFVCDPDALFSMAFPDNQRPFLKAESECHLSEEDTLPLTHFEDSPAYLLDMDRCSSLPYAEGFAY
Chain of ELF4 (Q99607 whole entry): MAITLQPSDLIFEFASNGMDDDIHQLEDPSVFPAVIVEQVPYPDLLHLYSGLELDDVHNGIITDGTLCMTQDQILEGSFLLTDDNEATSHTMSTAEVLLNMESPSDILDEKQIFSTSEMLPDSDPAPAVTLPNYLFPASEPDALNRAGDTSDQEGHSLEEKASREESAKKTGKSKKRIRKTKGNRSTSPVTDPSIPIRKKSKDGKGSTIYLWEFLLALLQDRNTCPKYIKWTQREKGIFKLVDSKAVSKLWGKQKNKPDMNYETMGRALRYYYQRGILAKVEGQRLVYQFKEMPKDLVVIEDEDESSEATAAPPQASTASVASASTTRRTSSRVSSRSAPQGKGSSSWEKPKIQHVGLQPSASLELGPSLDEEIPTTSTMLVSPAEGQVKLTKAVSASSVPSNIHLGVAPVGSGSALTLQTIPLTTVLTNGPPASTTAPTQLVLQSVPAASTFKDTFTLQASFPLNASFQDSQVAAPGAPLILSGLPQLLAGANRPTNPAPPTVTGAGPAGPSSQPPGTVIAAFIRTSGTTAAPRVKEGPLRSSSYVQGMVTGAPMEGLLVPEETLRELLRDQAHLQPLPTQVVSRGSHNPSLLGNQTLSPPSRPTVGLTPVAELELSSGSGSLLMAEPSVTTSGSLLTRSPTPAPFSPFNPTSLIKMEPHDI
Chain of ELF1 (P32519 whole entry): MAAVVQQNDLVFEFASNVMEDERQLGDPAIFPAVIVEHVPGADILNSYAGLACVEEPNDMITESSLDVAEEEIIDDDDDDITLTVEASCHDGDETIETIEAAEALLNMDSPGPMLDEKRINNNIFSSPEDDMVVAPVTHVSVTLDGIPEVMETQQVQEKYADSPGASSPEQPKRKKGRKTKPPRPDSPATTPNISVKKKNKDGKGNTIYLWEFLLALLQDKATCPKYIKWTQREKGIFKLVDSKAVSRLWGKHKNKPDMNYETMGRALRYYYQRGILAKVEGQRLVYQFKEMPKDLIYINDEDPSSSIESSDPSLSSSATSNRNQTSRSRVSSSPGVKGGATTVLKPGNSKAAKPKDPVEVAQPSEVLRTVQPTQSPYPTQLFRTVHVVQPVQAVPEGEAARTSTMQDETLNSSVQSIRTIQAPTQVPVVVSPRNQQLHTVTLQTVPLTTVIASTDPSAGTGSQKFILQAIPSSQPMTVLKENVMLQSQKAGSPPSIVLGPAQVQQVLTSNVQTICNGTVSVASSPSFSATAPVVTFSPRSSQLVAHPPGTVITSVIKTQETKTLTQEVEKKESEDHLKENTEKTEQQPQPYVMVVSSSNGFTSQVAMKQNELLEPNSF
Chain of SPIB (Q01892 whole entry): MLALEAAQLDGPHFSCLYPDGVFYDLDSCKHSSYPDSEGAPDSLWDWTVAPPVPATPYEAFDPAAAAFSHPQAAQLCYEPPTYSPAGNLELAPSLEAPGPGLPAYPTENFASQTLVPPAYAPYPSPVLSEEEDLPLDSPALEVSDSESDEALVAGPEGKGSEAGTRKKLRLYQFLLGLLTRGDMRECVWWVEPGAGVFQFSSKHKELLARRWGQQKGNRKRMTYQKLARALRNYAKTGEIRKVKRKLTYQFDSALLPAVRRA
Chain of HSF1 (Q00613 whole entry): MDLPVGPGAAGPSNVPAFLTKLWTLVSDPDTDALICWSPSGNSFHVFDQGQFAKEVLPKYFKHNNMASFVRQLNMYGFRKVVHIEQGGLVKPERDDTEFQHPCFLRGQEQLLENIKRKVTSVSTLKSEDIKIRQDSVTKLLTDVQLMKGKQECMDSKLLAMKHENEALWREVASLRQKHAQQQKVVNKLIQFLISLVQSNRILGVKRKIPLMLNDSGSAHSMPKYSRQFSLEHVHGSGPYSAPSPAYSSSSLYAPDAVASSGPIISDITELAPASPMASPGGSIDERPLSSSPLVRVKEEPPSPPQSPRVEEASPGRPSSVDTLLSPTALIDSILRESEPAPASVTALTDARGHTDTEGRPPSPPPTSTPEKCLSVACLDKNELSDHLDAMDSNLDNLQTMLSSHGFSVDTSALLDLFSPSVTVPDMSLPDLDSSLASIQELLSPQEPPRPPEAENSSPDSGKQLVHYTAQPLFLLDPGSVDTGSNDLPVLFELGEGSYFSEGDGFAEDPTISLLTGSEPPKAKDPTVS

Regarding CTAAAA, the binding signal with FLI1 was 1.13 fold enrichment (6-mer frequency, TF over GST control); in the test with ELK1, 1.12 fold enrichment (6-mer frequency, TF over GST control); in the test with GABPA, 1.18 fold enrichment (6-mer frequency, TF over GST control); in the test with ERG it was 1.2 fold enrichment (6-mer frequency, TF over GST control); in the test with ELF1, 1.13 fold enrichment (6-mer frequency, TF over GST control); with EHF it was 1.1 fold enrichment (6-mer frequency, TF over GST control). Besides, the binding signal with SPI1 is 1.26 fold enrichment (6-mer frequency, TF over GST control); with SPIB it was 1.1 fold enrichment (6-mer frequency, TF over GST control); with ELK3, 1.13 fold enrichment (6-mer frequency, TF over GST control); in the test with FEV, 1.09 fold enrichment (6-mer frequency, TF over GST control); in the test with ETV5, 1.16 fold enrichment (6-mer frequency, TF over GST control); with HSF1, 1.26 fold enrichment (6-mer frequency, TF over GST control). The binding signal is 1.25 fold enrichment (6-mer frequency, TF over GST control) with SPIC; 1.24 fold enrichment (6-mer frequency, TF over GST control) in the test with ELF4; 1.21 fold enrichment (6-mer frequency, TF over GST control) with ELK4; 1.21 fold enrichment (6-mer frequency, TF over GST control) in the test with ETV2; 1.12 fold enrichment (6-mer frequency, TF over GST control) in the test with ELF3; 1.4 fold enrichment (6-mer frequency, TF over GST control) with CRX. In addition, the binding signal in the test with ETV1 is 1.19 fold enrichment (6-mer frequency, TF over GST control).
